According to PubChem BioAssay AID588651 (The Scripps Research Institute Molecular Screening Center, 2011):
Unmarked numbers belong to inactive results. Activity calls are given as the source filed them. Cut-off read from the data, not from the text of the source: active = inhibition above about 65%; inactive = the rest.

Tested on: Fam108b
Assay: Fam108b inhibitors and proteome off-target selectivity – biochemical, gel-based ABPP, recombinant soluble Fam108b, HTS hits, complex proteome, late-stage follow-up (AID 588651);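 note: Fam108b spiked into mouse brain membrane proteome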
Settings: FP-rhodamine labeling in proteome, at 20 µM, stronger effect = higher value

| Compound | inhibition |
| --- | --- |
| Oc1c(Cl)cc(Cl)c(Cl)c1Cc1c(O)c(Cl)cc(Cl)c1Cl | 0% |
| O=C(Nc1ccc2[nH]c(=S)sc2c1)Nc1ccccc1F | 20% |
| O=[N+]([O-])c1ccc(NN=Cc2ccccc2O)cc1 | 0% |
| COc1ccc2ccccc2c1C(O)c1nccn1C (centres undefined) | 0% |
| COc1ccc(-c2csc3nc(-c4ccccc4F)oc(=O)c23)cc1 | 95% (active) |
| O=C(NC1CCCCC1)c1sc(=S)n2c1[nH]c(=O)c1ccccc12 | 0% |
| Cc1[nH]c2ccccc2c1C=NNC(=O)c1cccc(S(=O)(=O)Nc2cccc(C(F)(F)F)c2)c1 | 60% |
| CN(C)S(=O)(=O)c1cccc(NC(=O)COC(=O)c2cc(-c3cccc(Br)c3)nc3ccccc23)c1 | 0% |
| Cc1[nH]c2c(C)cccc2c1CCNC(=O)c1ccc2c(c1[N+](=O)[O-])C(=O)c1ccccc1C2=O | 40% |
| O=C1C(Cl)=C(Nc2ccc3cn[nH]c3c2)C(=O)c2ccccc21 | 0% |
| Fc1ccc2nc(Nc3nc4cc5c(cc4s3)OCO5)sc2c1 | 0% |
| Oc1nc(Nc2cccc(Cl)c2)sc1/C=C1\C=Nc2ccccc21 | 80% (active) |
| O=c1ccc2cc3c([nH]c4ccc(Br)cc43)oc-2c1O | 10% |
| CC1CCN(S(=O)(=O)c2ccc(C(=O)Nc3ccccc3-c3nc4ccccc4[nH]3)cc2)CC1 | 0% |
| Cc1cc(C)nc(SCc2ccc(C(=O)NN=Cc3cccc(O)c3O)cc2)n1 | 30% |
| O=C(Nc1ccc(-c2csc(Nc3ccccc3)n2)cc1)c1cc([N+](=O)[O-])cc(C(F)(F)F)c1 | 60% |
| Cc1ccccc1NC1=C/C(=N\S(=O)(=O)c2cccs2)c2ccccc2C1=O | 0% |

| Compound | inhibition |
| --- | --- |
| Cc1ccc(-c2csc3nc(C(C)C)oc(=O)c23)c(C)c1 | 90% (active) |
| COc1ccc(/C=C/C(=O)OCC(=O)Nc2cccc(Oc3ccccc3)c2)c(OC)c1 | 30% |
| COc1ccc(/C=C2\SC(=S)N(CC(=O)OCC(=O)Nc3cc(Cl)cc(Cl)c3)C2=O)cc1 | 0% |
| O=C(NCC1CC1)c1ccc(Nc2nc3ccc(Br)cc3[nH]2)cc1 | 0% |
| Nc1cc2nsnc2cc1Br | 0% |
| CC(C)(C)c1nc2scc(-c3cccs3)c2c(=O)o1 | 80% (active) |
| O=c1cc(-c2ccc(O)c(-c3c(O)cc(O)c4c(=O)cc(-c5ccc(O)cc5)oc34)c2)oc2cc(O)cc(O)c12 | 95% (active) |
| COc1cc(-c2nc(-c3ccc4c(c3)-c3ccccc3S4(=O)=O)c(-c3ccccc3)[nH]2)cc(OC)c1O | 40% |
| Cc1nc2scc(-c3ccccc3)c2c(=O)o1 | 80% (active) |
| O=C(Nc1ccc(F)cc1)Nc1ccc(N2CCCC2)c(S(=O)(=O)Nc2ccccc2Cl)c1 | 95% (active) |
| O=C(O)C1Nc2ccc(Br)cc2C2C=CCC12 (centres undefined) | 0% |
| O=C(Nc1ccc(N2CCCC2)c(S(=O)(=O)Nc2cccc(C(F)(F)F)c2)c1)c1cccs1 | 85% (active) |
| COc1cccc(C=NNC(=O)c2[nH]c(C)c(C(=O)NN=Cc3cccc(OC)c3O)c2C)c1O | 75% (active) |
| Cc1cc(NN=Cc2c(O)ccc3ccccc23)nc(-c2ccccc2O)n1 | 85% (active) |
| CSC[C@@H]1NC(=S)N(c2ccc(C)cc2)C1=O | 0% |
| Clc1ccccc1C(c1ccccc1)(c1ccccc1)n1ccnc1 | 0% |
| CCc1cc(C(Cc2ccc3ccccc3n2)=NO)c(O)cc1O | 0% |
